# Measurements reported in PubChem BioAssay AID602410 (Johns Hopkins Ion Channel Center, 2012).
# Hit rate of the full screen: of about 340,000 compounds, about 2,800 (0.82%) were called active.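 How the source made its calls: active means B-score under library mean minus 4 SD, starting fluorescence ratio at most library mean plus 5 SD; inactive means the rest.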 The entries come from a sample that favours actives as a whole.
# Target: Potassium channel subfamily K member 3 (Homo sapiens) (UniProt O14649)
# Sequence (O14649 whole entry, looked up): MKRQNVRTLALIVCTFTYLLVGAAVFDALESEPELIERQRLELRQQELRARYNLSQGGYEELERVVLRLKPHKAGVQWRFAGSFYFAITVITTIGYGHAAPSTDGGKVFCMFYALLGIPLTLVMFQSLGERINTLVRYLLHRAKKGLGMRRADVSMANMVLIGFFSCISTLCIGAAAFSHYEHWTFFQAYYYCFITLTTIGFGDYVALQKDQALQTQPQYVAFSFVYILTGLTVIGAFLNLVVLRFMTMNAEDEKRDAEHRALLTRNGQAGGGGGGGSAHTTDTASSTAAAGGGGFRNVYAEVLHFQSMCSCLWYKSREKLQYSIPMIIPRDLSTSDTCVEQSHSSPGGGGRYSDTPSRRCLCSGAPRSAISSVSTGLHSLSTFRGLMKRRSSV
# Assay: human KCNK3 channel inhibitors, primary screen, CHO cells, FluxOR thallium flux, B-score (AID 602410);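 on B-score: more negative B-score means stronger inhibition of thallium flux through KCNK3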
# Conditions: FluxOR fluorescence, at 10 µM; hits give low values
row,SMILES,B-score
1,COc1cccc(COc2ccc(N(C)S(=O)(=O)c3ccccc3)cc2)c1,-13.2 (active)
2,COc1cc(C(=S)N2CCOCC2)cc(OC)c1OC(=O)c1cc([N+](=O)[O-])cc([N+](=O)[O-])c1,inactive
3,CCC1CCCCN1C(=O)Nc1cccc(NC(=O)N2CCCCC2CC)c1 (stereo not drawn),-10.6 (active)
4,C=CCN(C(=O)c1cc(C)cc(C)c1)C1(C(=O)Nc2ccccc2)CCN(C(C)C)CC1,-9.18 (active)
5,COc1ccc(C(CCNCc2ccccc2F)c2ccc(F)cc2)cc1 (stereo not drawn),inactive
6,C=CCc1cc(S(=O)(=O)c2ccc(O)c(CC=C)c2)ccc1O,-11 (active)
7,O=S(=O)(Cc1noc(-c2ccc(OC(F)(F)F)cc2)n1)c1ccc(F)cc1,inactive
8,Cc1ccc(NC(=O)c2sc3nc(N)c(C#N)cc3c2N)cc1,inactive
9,O=C(Cc1ccc(S(=O)(=O)N2CCOCC2)s1)Nc1ccc(Br)c(C(F)(F)F)c1,-9.72 (active)
10,COc1cc(/C=C(\C#N)c2nc3ccccc3[nH]2)ccc1O,-8.85 (active)
11,CN1CCN(CCC(=O)N/N=C/C=C2\N(C)c3ccccc3C2(C)C)CC1,inactive
12,COC(=O)CCC(=O)N1CCCC(CO)(Cc2ccccc2)C1 (stereo not drawn),inactive
13,CCC1CCCCN1C(=S)NC(=O)c1ccco1 (stereo not drawn),inactive
14,O=C(OCN1C(=O)c2ccccc2C1=O)/C(=C\c1ccco1)NC(=O)c1ccccc1,inactive
15,Cc1ccc2nc(COc3ccc(N(C)S(=O)(=O)c4ccccc4)cc3)cc(=O)n2c1,inactive
16,Fc1ccc(Cn2nnnc2C(c2cccs2)N2CCCCCC2)cc1 (stereo not drawn),inactive
17,COc1ccc(OC)c(NC(=O)c2sc3nc(C)cc(C)c3c2N)c1,inactive
18,Cc1cc(C)c(S(=O)(=O)c2ccccc2)c(OC(=O)c2c(F)cccc2Cl)n1,-14.3 (active)
19,CC(=O)Nc1ccc(S(=O)(=O)NCCC(=O)N2CCN(c3ccccc3Cl)CC2)cc1,inactive
20,Nc1nnc(SCC(=O)NCC(=O)Nc2ccc(F)c(F)c2F)s1,inactive
21,CSCc1cc(N2CCOCC2)nc(SCc2ccc(Cl)cc2Cl)n1,inactive
22,CCc1ccc(OC(C)C(=O)Nc2ccc(S(=O)(=O)Nc3cc(C)on3)cc2)cc1 (stereo not drawn),inactive
23,CC(c1ccccn1)N(CCN(C)C)C(=S)Nc1ccccc1F (stereo not drawn),inactive

row,SMILES,B-score
1,CC(C)N1CCC(NC(=O)Nc2ccccc2)CC1,inactive
2,COc1cc(C(=O)NCC(=O)NCCSc2ccc(Br)cc2)cc(OC)c1OC,inactive
3,CC(C)c1ccccc1OCC(O)CN(CC(O)COc1cccc2ccccc12)C(C)C (stereo not drawn),-9.21 (active)
4,NC(=S)Nc1c(Cl)cccc1Cl,inactive
5,Cc1cc2c(=O)n(CC(=O)NCC(=O)Nc3ccc(C(C)C)cc3)cnc2s1,inactive
6,CC(C)OCC(O)CN1CCN(C(c2ccccc2)c2ccccc2)CC1 (stereo not drawn),inactive
7,O=C(c1ccccc1F)N(Cc1ccccc1)Cc1ccccc1,inactive
8,CCOc1c(Br)cc(/C=C2\C(=O)N(CCC#N)N=C2C)cc1OC,inactive
9,C/C(=N/NC(=O)c1ccn(C)n1)c1ccncc1,inactive
10,COC(=O)CNS(=O)(=O)c1ccc(Cc2ccc(S(=O)(=O)NCC(=O)OC)cc2)cc1,inactive
11,CCN(CC(=O)Nc1ccc2c(c1)OCCO2)Cc1cc(=O)oc2cc(C)c(C)cc12,-8.72 (active)
12,CCn1ncc(Br)c1C(=O)Nc1cc(C)ccc1F,-9.47 (active)
13,Cc1cccc(C(=O)NC(=S)N2CCN(c3ccc([N+](=O)[O-])cc3)CC2)c1,inactive
14,COc1ccc(Nc2ncnc3ccc(Br)cc23)c(OC)c1,inactive
15,COC(=O)CN1C(=O)[C@H]2[C@@H](/C=C/c3ccccc3)N3C(=O)CN(CC4CC4)C(=O)[C@@]3(Cc3ccccc3)[C@H]2C1=O,inactive
16,Cc1ccc(C)c(S(=O)(=O)Nc2cccc(-n3cnnn3)c2)c1,inactive
17,COc1cc(C(=S)NCc2ccccc2)cc(Br)c1O,inactive
18,COc1cccc(COC(=O)C2CCN(S(=O)(=O)c3ccc(Cl)cc3)CC2)c1OC,inactive
19,CCN(CC(=O)NCc1ccc(Cl)cc1)C(=O)CSc1ccccc1,inactive
20,COc1cccc(NC(=O)CN(C)C(=O)/C=C/c2cc(OC)ccc2OC)c1,inactive
21,Cc1ccc(C(CNC(=O)Nc2ccccc2)N2CCN(C)CC2)cc1 (stereo not drawn),inactive
22,CC(C)(C)c1nnc(N/N=C/c2ccc(O)cc2)n(N)c1=O,inactive
23,COc1ccccc1OCC(=O)Nc1ccccc1C(=O)NC1CC1,inactive

row,SMILES,B-score
1,O=C(c1cc(COc2cccc(C(F)(F)F)c2)on1)N1CCSCC1,inactive
2,O=C(CNS(=O)(=O)c1ccccc1)NCC(=O)OCc1ccccc1F,inactive
3,CC(C)(C)Nc1nc(-c2ccccn2)nc2ccccc12,inactive
4,Cc1[nH]c(C)c(S(=O)(=O)N2CCN(c3cccc(C(F)(F)F)c3)CC2)c1C(=O)N1CCCC1,inactive
5,Cc1ccccc1NC(=S)NNC(=O)c1cccc(Br)c1,inactive
6,O=C(NCCN1CCOCC1)Nc1cccc(Cl)c1,inactive
7,O=P(c1cccs1)(c1cccs1)c1cccs1,inactive
8,COc1cccc(/C=N/Nc2cc(C)nc(-c3ccccc3O)n2)c1O,-11.6 (active)
9,Cn1nc(-c2ccc(Cl)cc2)c2cc(C(=O)NCc3ccco3)sc21,-13.2 (active)
10,COc1ccc(CNCCCn2cnc3c(OCc4ccccc4)ncnc32)cc1,inactive
11,CSc1cccc(NC(=O)C2CCCN2S(=O)(=O)c2ccc3c(c2)CCC(=O)N3)c1 (stereo not drawn),inactive
12,O=C(CNC(=O)c1ccc(Br)o1)Nc1ccccc1,inactive
13,Cc1ccc(NC(=O)COc2ccc(/C=N\NC(=O)c3cccnc3)cc2)cc1C,inactive
14,NS(=O)(=O)c1ccc(N2C(=O)C3C4CC(C(Br)C4Br)C3C2=O)cc1 (stereo not drawn),inactive
15,O=C(NNC1=C(C(=O)C(F)(F)F)CCC1)c1ccncc1,inactive
16,COc1cccc(CN(C)CC(=O)Nc2ccccc2C(=O)Nc2ccccc2)c1,inactive
17,Cc1cc(OC(=O)c2c(Cl)cccc2Cl)nc(C)n1,inactive
18,CCCCCCCCCCCCN1C(=O)CSC1c1cccnc1 (stereo not drawn),-18.4 (active)
19,CCOc1ccc(C2c3[nH]c4ccccc4c3CCN2Cc2cn(CC)nc2C)cc1 (stereo not drawn),inactive
20,COc1ccc(Cl)cc1NC(=O)C(C)N1CCc2ccccc21 (stereo not drawn),-8.75 (active)
21,O=C(CSc1nnc(-c2ccncc2)n1-c1ccc(Cl)cc1)Nc1ccc(C(=O)O)cc1,inactive
22,CNS(=O)(=O)c1cccc(C(=O)NCC2CCCCC2)c1,inactive
